# Experimental data: article PMC7862700, “An all-to-all approach to the identification of sequence-specific readers for epigenetic DNA modifications on cytosine”
# Assays:
# Assay in all cases: DAPPL (digital affinity profiling via proximity ligation, sequencing); 10 mM Tris-HCl pH 7.5, 50 mM NaCl, 1 mM DTT, 4% glycerol, room temperature, 30 min; GST-TFs on glutathione beads, 16-mer random dsDNA library, 0.1% formaldehyde crosslink after washing; high values mean tight binding
# Conditions in all cases: protein: recombinant; tags: N-terminal GST; dsDNA, one strand shown
# ERF = target: T1, ERF (Homo sapiens, UniProt P50548 1-548)
# T1 sequence: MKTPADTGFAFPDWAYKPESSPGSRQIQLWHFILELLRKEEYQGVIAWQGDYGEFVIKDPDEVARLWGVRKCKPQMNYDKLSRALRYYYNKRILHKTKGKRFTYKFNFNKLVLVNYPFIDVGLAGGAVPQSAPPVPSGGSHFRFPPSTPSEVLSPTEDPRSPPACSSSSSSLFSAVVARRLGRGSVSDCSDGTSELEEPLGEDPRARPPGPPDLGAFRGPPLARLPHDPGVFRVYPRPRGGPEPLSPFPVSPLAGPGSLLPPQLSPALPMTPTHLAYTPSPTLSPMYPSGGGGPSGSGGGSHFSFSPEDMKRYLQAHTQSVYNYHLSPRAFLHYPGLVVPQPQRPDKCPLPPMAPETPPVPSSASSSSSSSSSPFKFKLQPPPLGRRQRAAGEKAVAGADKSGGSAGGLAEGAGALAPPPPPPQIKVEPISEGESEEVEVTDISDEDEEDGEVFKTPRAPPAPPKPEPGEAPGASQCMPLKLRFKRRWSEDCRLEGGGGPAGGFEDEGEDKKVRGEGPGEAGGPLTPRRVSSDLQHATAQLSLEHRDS
# In short: (§1)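 GST fusions of human transcription factors were expressed in yeast and captured with glutathione beads. Once given DNA barcodes and pooled alongside a tag-only sample, they were incubated for 30 min at room temperature with 200 nmole of a random double-stranded 16-mer DNA library in Tris/NaCl/DTT/glycerol buffer, then washed, crosslinked (0.1% formaldehyde), proximity-ligated, PCR-amplified and sequenced on an Illumina NextSeq500. The binding signal of each hexamer is its read frequency for a factor divided by its frequency for the tag-only sample.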
# ETV3L = target: T2, ETV3L (Homo sapiens, UniProt Q6ZN32 1-361)
# T2 sequence: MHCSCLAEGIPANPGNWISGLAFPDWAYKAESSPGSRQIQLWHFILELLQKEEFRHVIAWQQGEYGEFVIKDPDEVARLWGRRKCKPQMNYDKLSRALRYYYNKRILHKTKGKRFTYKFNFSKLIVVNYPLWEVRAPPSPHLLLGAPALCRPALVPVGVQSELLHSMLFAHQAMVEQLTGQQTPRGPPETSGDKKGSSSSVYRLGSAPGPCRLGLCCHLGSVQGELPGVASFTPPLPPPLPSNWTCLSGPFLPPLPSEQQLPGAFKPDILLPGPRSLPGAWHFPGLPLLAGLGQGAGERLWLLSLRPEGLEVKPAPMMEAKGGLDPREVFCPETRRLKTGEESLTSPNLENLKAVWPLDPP
# In short: as §1
# ETS2 = target: T3, ETS2 (Homo sapiens, UniProt P15036 1-469)
# T3 sequence: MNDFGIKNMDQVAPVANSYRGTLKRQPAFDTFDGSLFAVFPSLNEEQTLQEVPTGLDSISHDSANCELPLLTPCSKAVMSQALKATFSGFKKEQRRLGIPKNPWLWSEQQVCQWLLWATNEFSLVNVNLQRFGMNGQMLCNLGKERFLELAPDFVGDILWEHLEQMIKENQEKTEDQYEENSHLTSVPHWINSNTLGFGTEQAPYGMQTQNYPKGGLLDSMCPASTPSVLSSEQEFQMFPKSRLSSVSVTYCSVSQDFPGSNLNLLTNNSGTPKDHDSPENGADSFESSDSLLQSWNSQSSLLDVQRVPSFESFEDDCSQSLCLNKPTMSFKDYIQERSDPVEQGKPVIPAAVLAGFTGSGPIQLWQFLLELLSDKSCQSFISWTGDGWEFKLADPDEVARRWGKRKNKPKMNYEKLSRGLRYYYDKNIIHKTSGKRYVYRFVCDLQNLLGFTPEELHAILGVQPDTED
# In short: as §1
# SPDEF = target: T4, SPDEF (Homo sapiens, UniProt O95238 1-335)
# T4 sequence: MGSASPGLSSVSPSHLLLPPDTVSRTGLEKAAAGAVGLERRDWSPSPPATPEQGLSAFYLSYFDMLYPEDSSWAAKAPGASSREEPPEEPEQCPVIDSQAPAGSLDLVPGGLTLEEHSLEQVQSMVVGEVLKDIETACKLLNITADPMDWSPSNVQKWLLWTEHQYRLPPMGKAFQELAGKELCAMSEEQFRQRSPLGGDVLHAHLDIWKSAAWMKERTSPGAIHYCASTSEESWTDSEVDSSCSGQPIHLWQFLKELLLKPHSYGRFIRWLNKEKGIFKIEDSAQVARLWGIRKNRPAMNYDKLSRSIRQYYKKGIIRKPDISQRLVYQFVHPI
# In short: as §1
# ELF5 = target: T5, ELF5 (Homo sapiens, UniProt Q9UKW6-2 1-255)
# T5 sequence: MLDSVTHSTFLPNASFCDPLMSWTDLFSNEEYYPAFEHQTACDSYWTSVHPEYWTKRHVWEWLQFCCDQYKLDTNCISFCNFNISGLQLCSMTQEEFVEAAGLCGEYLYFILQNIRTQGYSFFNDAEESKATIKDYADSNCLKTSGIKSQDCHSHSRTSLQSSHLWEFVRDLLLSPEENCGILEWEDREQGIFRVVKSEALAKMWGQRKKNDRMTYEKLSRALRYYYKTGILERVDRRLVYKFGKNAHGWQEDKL
# In short: as §1
# ETV6 = ETV6 (Homo sapiens, UniProt P41212 1-452)
# In short: as §1
# ETV3 = target: T6, ETV3 (Homo sapiens, UniProt P41162-2 1-143)
# T6 sequence: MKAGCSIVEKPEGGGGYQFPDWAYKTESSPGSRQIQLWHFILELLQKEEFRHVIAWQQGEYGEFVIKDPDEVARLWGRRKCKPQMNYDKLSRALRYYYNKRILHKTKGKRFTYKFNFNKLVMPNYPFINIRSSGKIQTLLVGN
# In short: as §1
# ETV7 = target: T7, ETV7 (Homo sapiens, UniProt Q9Y603 1-341)
# T7 sequence: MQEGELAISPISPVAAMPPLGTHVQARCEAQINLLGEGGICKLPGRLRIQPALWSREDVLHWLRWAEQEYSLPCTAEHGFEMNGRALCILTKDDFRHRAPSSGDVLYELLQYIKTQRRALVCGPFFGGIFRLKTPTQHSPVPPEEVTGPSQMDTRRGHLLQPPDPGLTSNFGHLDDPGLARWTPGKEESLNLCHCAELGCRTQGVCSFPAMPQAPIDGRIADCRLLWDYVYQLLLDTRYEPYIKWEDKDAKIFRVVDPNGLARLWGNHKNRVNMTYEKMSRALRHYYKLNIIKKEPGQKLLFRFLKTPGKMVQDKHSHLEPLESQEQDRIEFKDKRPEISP
# In short: as §1
# ETV6, sequence (P41212 whole entry): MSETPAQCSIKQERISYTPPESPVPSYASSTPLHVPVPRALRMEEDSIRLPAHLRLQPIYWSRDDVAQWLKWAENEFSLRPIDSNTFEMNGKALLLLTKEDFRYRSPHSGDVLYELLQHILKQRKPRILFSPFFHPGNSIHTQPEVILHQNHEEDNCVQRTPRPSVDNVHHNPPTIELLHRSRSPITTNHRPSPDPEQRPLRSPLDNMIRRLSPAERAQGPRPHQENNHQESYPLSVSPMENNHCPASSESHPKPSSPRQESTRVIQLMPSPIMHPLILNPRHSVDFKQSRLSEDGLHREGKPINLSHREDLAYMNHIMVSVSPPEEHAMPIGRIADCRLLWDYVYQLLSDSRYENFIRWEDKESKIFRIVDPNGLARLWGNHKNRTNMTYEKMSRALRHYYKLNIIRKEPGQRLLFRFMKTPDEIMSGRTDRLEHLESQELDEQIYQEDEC
Sequence,binding signal (ERF),binding signal (ETV3L),binding signal (ETS2),binding signal (SPDEF),binding signal (ELF5),binding signal (ETV6),binding signal (ETV3),binding signal (ETV7)
TAATCG,"1.06 fold enrichment (6-mer frequency, TF over GST control)","1.09 fold enrichment (6-mer frequency, TF over GST control)","1.08 fold enrichment (6-mer frequency, TF over GST control)","1.05 fold enrichment (6-mer frequency, TF over GST control)","1.05 fold enrichment (6-mer frequency, TF over GST control)","1.05 fold enrichment (6-mer frequency, TF over GST control)",,
TCACAA,"1.23 fold enrichment (6-mer frequency, TF over GST control)","1.14 fold enrichment (6-mer frequency, TF over GST control)","1.23 fold enrichment (6-mer frequency, TF over GST control)","1.19 fold enrichment (6-mer frequency, TF over GST control)","1.11 fold enrichment (6-mer frequency, TF over GST control)","1.03 fold enrichment (6-mer frequency, TF over GST control)","1.08 fold enrichment (6-mer frequency, TF over GST control)",
GGTCTA,"1.07 fold enrichment (6-mer frequency, TF over GST control)","1.11 fold enrichment (6-mer frequency, TF over GST control)","1.05 fold enrichment (6-mer frequency, TF over GST control)","1.08 fold enrichment (6-mer frequency, TF over GST control)","1.04 fold enrichment (6-mer frequency, TF over GST control)","1.04 fold enrichment (6-mer frequency, TF over GST control)","1.05 fold enrichment (6-mer frequency, TF over GST control)",
CGAAAA,"1.17 fold enrichment (6-mer frequency, TF over GST control)","1.09 fold enrichment (6-mer frequency, TF over GST control)","1.08 fold enrichment (6-mer frequency, TF over GST control)","1.02 fold enrichment (6-mer frequency, TF over GST control)",,"1.08 fold enrichment (6-mer frequency, TF over GST control)",,"1.17 fold enrichment (6-mer frequency, TF over GST control)"
CTCAGA,"1.21 fold enrichment (6-mer frequency, TF over GST control)","1.06 fold enrichment (6-mer frequency, TF over GST control)","1.02 fold enrichment (6-mer frequency, TF over GST control)","1.11 fold enrichment (6-mer frequency, TF over GST control)","1.03 fold enrichment (6-mer frequency, TF over GST control)","1.13 fold enrichment (6-mer frequency, TF over GST control)","1.01 fold enrichment (6-mer frequency, TF over GST control)",
TGACTA,"1.14 fold enrichment (6-mer frequency, TF over GST control)","1.08 fold enrichment (6-mer frequency, TF over GST control)","1.04 fold enrichment (6-mer frequency, TF over GST control)","1.08 fold enrichment (6-mer frequency, TF over GST control)",,"1.15 fold enrichment (6-mer frequency, TF over GST control)","1.05 fold enrichment (6-mer frequency, TF over GST control)","1.07 fold enrichment (6-mer frequency, TF over GST control)"
GCTTGG,"1.18 fold enrichment (6-mer frequency, TF over GST control)","1.01 fold enrichment (6-mer frequency, TF over GST control)","1.14 fold enrichment (6-mer frequency, TF over GST control)","1.08 fold enrichment (6-mer frequency, TF over GST control)",,"1.13 fold enrichment (6-mer frequency, TF over GST control)","1.02 fold enrichment (6-mer frequency, TF over GST control)","1.13 fold enrichment (6-mer frequency, TF over GST control)"
ATCGTC,"1.13 fold enrichment (6-mer frequency, TF over GST control)","1.09 fold enrichment (6-mer frequency, TF over GST control)","1.05 fold enrichment (6-mer frequency, TF over GST control)","1.05 fold enrichment (6-mer frequency, TF over GST control)","1.07 fold enrichment (6-mer frequency, TF over GST control)","1.06 fold enrichment (6-mer frequency, TF over GST control)","1.06 fold enrichment (6-mer frequency, TF over GST control)",
CTCCAG,"1.2 fold enrichment (6-mer frequency, TF over GST control)","1.2 fold enrichment (6-mer frequency, TF over GST control)","1.19 fold enrichment (6-mer frequency, TF over GST control)","1.16 fold enrichment (6-mer frequency, TF over GST control)","1.15 fold enrichment (6-mer frequency, TF over GST control)",,"1.23 fold enrichment (6-mer frequency, TF over GST control)",
CATGTA,"1.2 fold enrichment (6-mer frequency, TF over GST control)","1.16 fold enrichment (6-mer frequency, TF over GST control)","1.04 fold enrichment (6-mer frequency, TF over GST control)","1.13 fold enrichment (6-mer frequency, TF over GST control)",,"1.04 fold enrichment (6-mer frequency, TF over GST control)","1.18 fold enrichment (6-mer frequency, TF over GST control)","1.05 fold enrichment (6-mer frequency, TF over GST control)"
ATGCTG,"1.16 fold enrichment (6-mer frequency, TF over GST control)","1.13 fold enrichment (6-mer frequency, TF over GST control)","1.18 fold enrichment (6-mer frequency, TF over GST control)","1.11 fold enrichment (6-mer frequency, TF over GST control)","1 fold enrichment (6-mer frequency, TF over GST control)","1.08 fold enrichment (6-mer frequency, TF over GST control)","1.09 fold enrichment (6-mer frequency, TF over GST control)",
TTGCGT,"1.21 fold enrichment (6-mer frequency, TF over GST control)","1.03 fold enrichment (6-mer frequency, TF over GST control)","1.08 fold enrichment (6-mer frequency, TF over GST control)","1.03 fold enrichment (6-mer frequency, TF over GST control)","1.03 fold enrichment (6-mer frequency, TF over GST control)","1.13 fold enrichment (6-mer frequency, TF over GST control)","1.03 fold enrichment (6-mer frequency, TF over GST control)",
GGATCC,"1.06 fold enrichment (6-mer frequency, TF over GST control)","1.15 fold enrichment (6-mer frequency, TF over GST control)","1.22 fold enrichment (6-mer frequency, TF over GST control)","2.07 fold enrichment (6-mer frequency, TF over GST control)","1.13 fold enrichment (6-mer frequency, TF over GST control)","1.08 fold enrichment (6-mer frequency, TF over GST control)","1.13 fold enrichment (6-mer frequency, TF over GST control)",
GTTATC,"1.06 fold enrichment (6-mer frequency, TF over GST control)","1.07 fold enrichment (6-mer frequency, TF over GST control)","1.14 fold enrichment (6-mer frequency, TF over GST control)","1.11 fold enrichment (6-mer frequency, TF over GST control)","1.14 fold enrichment (6-mer frequency, TF over GST control)","1.1 fold enrichment (6-mer frequency, TF over GST control)","1.07 fold enrichment (6-mer frequency, TF over GST control)",
